# Experimental data taken from PubChem BioAssay (NCATS).
# Several values for one entry are separate records, joined by “and”; a condition that tells them apart may be missing. Identical values can stand only once. Records with an inconclusive call do not appear. Entries that show only a call come without a potency. A number with no mark means an inactive call. Activity calls are given as the source filed them. Calls follow the shape of the dose curve; as a rule, active = well fitted inhibition curve with a large enough effect; inconclusive = small, poorly fitted or top-dose-only effect; inactive = flat fitted curve, though single readings scatter.
# Key:
# CRL-7250 = normal cell line; experiment: Cytotoxic Profiling of Annotated Libraries Using Quantitative High-Throughput Screening (AID 1296008); details: Five cell lines viability, CellTiter-Glo ATP luminescence, 48-72 h; max response: hits give low values; also: potency is read from the fitted curve at half-maximal effect
# In short: (§1)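 Compounds were pin-transferred onto cells and incubated 48 or 72 hr at 37 degree Celsius, 95% humidity. CellTiter-Glo was added, plates sat 10 min at room temperature, then ATP-coupled luminescence was imaged as the viability read-out.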
# HEK293 = experiment: as above; details: Five cell lines viability, CellTiter-Glo ATP luminescence, 48-72 h; max response: hits give low values
# In short: as §1
# HaCat [1] = experiment: as above; details: Five cell lines viability, CellTiter-Glo ATP luminescence, 48-72 h; max response: hits give low values
# In short: as §1
# KB-3-1 = experiment: as above; details: Five cell lines viability, CellTiter-Glo ATP luminescence, 48-72 h; max response: hits give low values
# In short: as §1
# NIH3T3 = experiment: as above; details: Five cell lines viability, CellTiter-Glo ATP luminescence, 48-72 h; max response: hits give low values
# In short: as §1
# HEK293T = experiment: qHTS assay to identify novel small-molecules to repurpose for Merkel cell carcinoma treatment (AID 1296009); details: MCC and control cell lines, CellTiter-Glo viability, 72 h; series mostly up to 44.8 µM
# In short: (§2)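 Viability readout: ATP luminescence (CellTiter-Glo) after 72 hr drug exposure at 37 degree celsius. Dose-response format was 8 points for NPC and 11 points for MIPE; data normalized to in-plate controls.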
# HACAT [2] = experiment: as above; details: MCC and control cell lines, CellTiter-Glo viability, 72 h; at 44.8 µM (top of the series) unless noted
# In short: as §2
# Also: nearly all actives have a fitted effect of over 60% in size.
smiles,measurement,setting,value
CC(C)=CCCC1(C)Oc2cc3c(c4c2C2C(O4)C(C)(O)CCC21)CN(C(CCC(=O)O)C(=O)O)C3=O (stereo not drawn),outcome,CRL-7250,inactive
same,outcome,HEK293,inactive
same,max response,HaCat [1],-6.38%
same,outcome,KB-3-1,inactive
same,outcome,NIH3T3,inactive
same,Potency,HEK293T,inactive
CCOc1c2c(c(OCC)c3ccccc13)C(=O)N(c1ccc(CC(=O)NS(=O)(=O)c3ccccc3)cc1)C2,max response,CRL-7250,-1.51%
same,outcome,HEK293,inactive
same,max response,HaCat [1],-7.44%
same,max response,KB-3-1,1.17%
same,max response,NIH3T3,3.33%
same,Potency,HEK293T,inactive
C=C1CC23CCC4[C@@](C)(CCC[C@@]4(C)C(=O)O)C2CCC1C3 (stereo partly drawn),max response,CRL-7250,-2.77%
same,outcome,HEK293,inactive
same,max response,HaCat [1],-11.3%
same,max response,KB-3-1,2.07%
same,max response,NIH3T3,3.55%
same,Potency,HEK293T,inactive
C[C@]12CCC(=O)C=C1[C@@H](O)C[C@@H]1[C@@H]2[C@@H](O)C[C@@]2(C)[C@H]1CC[C@]2(O)C(=O)CO,outcome,CRL-7250,inactive
same,outcome,HEK293,inactive
same,max response,HaCat [1],1.59%
same,outcome,NIH3T3,inactive
same,Potency,HEK293T,inactive
CCOC(=O)c1ccnc(CNCC(=O)N(CC)CCN(C)C)c1,max response,CRL-7250,3.74%
same,outcome,HEK293,inactive
same,outcome,HaCat [1],inactive
same,outcome,NIH3T3,inactive
same,outcome,HACAT [2],inactive
same,Potency,HEK293T,inactive
CN(C)C/C=C/C(=O)Nc1ccc(C(=O)Nc2cccc(Nc3ncc(Cl)c(-c4c[nH]c5ccccc45)n3)c2)cc1,Potency,CRL-7250,164 nM (active) and 263 nM (active)
same,Potency,HEK293,186 nM (active)
same,Potency,HaCat [1],1.84 µM (active) and 1.05 µM (active)
same,Potency,NIH3T3,1.16 µM (active) and 2.09 µM (active)
CC(C)=CCC/C(C)=C/CC/C(C)=C/CC[C@]1(C)CCc2cc(O)cc(C)c2O1,max response,CRL-7250,3.81%
same,outcome,HEK293,inactive
same,outcome,HaCat [1],inactive
same,max response,NIH3T3,1.13%
same,outcome,HACAT [2],inactive [at 17.4 µM]
same,Potency,HEK293T,inactive
C=CC(C)(C)C12CC3C(=O)NC(Cc4cnc[nH]4)C(=O)N3C1Nc1ccccc12 (stereo not drawn),max response,CRL-7250,-2.57%
same,outcome,HEK293,inactive
same,outcome,HaCat [1],inactive
same,outcome,NIH3T3,inactive
same,outcome,HACAT [2],inactive
same,Potency,HEK293T,inactive
COc1ncc(-c2ccc3c(Nc4cc(Oc5cc(F)cc(F)c5)cc(C(=O)O)c4)c(S(=O)(=O)NC4CC4)cnc3c2)c(OC)n1,max response,CRL-7250,-7.5% and -5.78%
same,max response,HEK293,0.563% and -20.6%
same,max response,HaCat [1],-12% and 2.17%
same,max response,NIH3T3,3.25% and -1.23%
CNc1nc(Nc2cnn([C@H]3CCN(C4COC4)C[C@@H]3F)c2Cl)ncc1C(F)(F)F,max response,CRL-7250,-6.85% and -3.81%
same,Potency,HEK293,23.1 µM (active) and 9.33 µM (active)
same,outcome,HaCat [1],inactive
same,max response,NIH3T3,-26.9%
same,outcome,HACAT [2],inactive
CCc1nc(C(N)=O)c(Nc2ccc(N3CCC(N4CCN(C)CC4)CC3)c(OC)c2)nc1NC1CCOCC1,Potency,CRL-7250,5.24 µM (active)
same,Potency,HEK293,1.61 µM (active) and 1.32 µM (active)
same,Potency,HaCat [1],2.55 µM (active)
same,Potency,NIH3T3,1.01 µM (active) and 831 nM (active)
O=C(O)CCc1cc2ccoc2cc1O[C@@H]1O[C@H](CO[C@@H]2OC[C@](O)(CO)[C@H]2O)[C@@H](O)[C@H](O)[C@H]1O,max response,CRL-7250,-5.99%
same,outcome,HEK293,inactive
same,outcome,HaCat [1],inactive
same,max response,NIH3T3,-2.27%
same,outcome,HACAT [2],inactive [at 17.4 µM]
same,Potency,HEK293T,inactive
O=C(O)c1cc(O)c2cccc(O)c2c1O[C@@H]1O[C@H](CO)[C@@H](O)[C@H](O)[C@H]1O,max response,CRL-7250,-1.91%
same,outcome,HEK293,inactive
same,max response,HaCat [1],2.74%
same,outcome,NIH3T3,inactive
same,Potency,HEK293T,inactive
CC1C(=O)CC2C3C(O)CC(C(=O)O)C12CC3(C)C (stereo not drawn),outcome,CRL-7250,inactive
same,outcome,HEK293,inactive
same,outcome,HaCat [1],inactive
same,outcome,NIH3T3,inactive
same,outcome,HACAT [2],inactive
same,Potency,HEK293T,inactive
OC[C@H]1O[C@@H](n2cnc3c2NC=NC[C@H]3O)C[C@@H]1O,max response,CRL-7250,4.05%
same,outcome,HEK293,inactive
same,max response,KB-3-1,-3.14% and 0.256%
same,max response,NIH3T3,-9.01%
same,Potency,HEK293T,inactive
CC(C)(O)C1CC=C(C(=O)OCC2OC(Oc3c(O)cc(C(=O)O)cc3O)C(O)C(O)C2O)CC1 (stereo not drawn),max response,CRL-7250,-4.71%
same,outcome,HEK293,inactive
same,max response,HaCat [1],-2.95%
same,outcome,NIH3T3,inactive
same,Potency,HEK293T,inactive
COC(=O)C1(Cc2ccc(O)cc2)OC(=O)C(OC)=C1c1ccc(O)cc1 (stereo not drawn),max response,CRL-7250,-4.87%
same,outcome,HEK293,inactive
same,max response,HaCat [1],-3.39%
same,outcome,KB-3-1,inactive
same,outcome,NIH3T3,inactive
same,Potency,HEK293T,inactive
CN1C(=O)c2ccccc2-n2c(nc3ccccc3c2=O)/C1=C/c1ccccc1,outcome,CRL-7250,inactive
same,outcome,HEK293,inactive
same,max response,HaCat [1],-6.39%
same,outcome,KB-3-1,inactive
same,max response,NIH3T3,3.9%
same,Potency,HEK293T,inactive
CC(=O)OC[C@@]12[C@@H](OC(C)=O)C[C@@H](C)[C@](C)([C@@H]3C[C@H]4C=CO[C@H]4O3)[C@H]1CCC[C@]21CO1,max response,CRL-7250,0.841%
same,outcome,HEK293,inactive
same,max response,HaCat [1],2.97%
same,max response,NIH3T3,-2.5%
same,Potency,HEK293T,inactive
OCC1=CC[C@@H]2C=CO[C@@H](O[C@@H]3O[C@H](CO)[C@@H](O)[C@H](O)[C@H]3O)[C@H]12,outcome,CRL-7250,inactive
same,outcome,HEK293,inactive
same,max response,HaCat [1],-13.7%
same,max response,NIH3T3,-0.173%
same,Potency,HEK293T,inactive
C=C(C)[C@@H]1CC[C@](C)(O)[C@@H](OC(=O)c2ccccc2)C1,outcome,CRL-7250,inactive
same,outcome,HEK293,inactive
same,max response,HaCat [1],-0.346%
same,outcome,NIH3T3,inactive
same,Potency,HEK293T,inactive
C[C@]12CC[C@@H]3c4ccc(O[C@@H]5O[C@H](C(=O)O)[C@@H](O)[C@H](O)[C@H]5O)cc4CC[C@H]3[C@@H]1CCC2=O,max response,CRL-7250,-0.486%
same,outcome,HEK293,inactive
same,outcome,HaCat [1],inactive
same,outcome,NIH3T3,inactive
same,outcome,HACAT [2],inactive
same,Potency,HEK293T,inactive
